Laboratory results reported in PubChem BioAssay.

Each compound was assayed against Follistatin-related protein 3 (Homo sapiens) (UniProt O95633) (assay: FSTL3 binders on small-molecule microarrays, primary screen, biochemical, small-molecule microarray, 635 nm fluorescence (AID 1105;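 further: score merges emission near 667 nm and signal to noise per printed spot across three slides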)). Settings: FSTL3 binding, higher = more signal.
Chain of Follistatin-related protein 3 (Homo sapiens) (O95633 whole entry, looked up): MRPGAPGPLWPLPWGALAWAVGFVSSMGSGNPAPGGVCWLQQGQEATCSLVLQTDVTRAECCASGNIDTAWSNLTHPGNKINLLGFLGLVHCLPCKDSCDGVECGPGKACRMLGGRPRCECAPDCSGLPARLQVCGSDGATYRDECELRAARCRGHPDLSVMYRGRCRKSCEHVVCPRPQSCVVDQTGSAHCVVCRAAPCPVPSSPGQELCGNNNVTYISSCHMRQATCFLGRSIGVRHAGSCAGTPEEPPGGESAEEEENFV

SMILES	composite z-score
COCCOC(=O)N1C(=O)[C@@]2(c3cc(C#CCC(C(=O)OC)C(=O)OC)ccc31)[C@H](C(=O)NC[C@H](O)c1ccccc1)[C@H]1C(=O)O[C@H](c3ccccc3)[C@H](c3ccccc3)N1[C@@H]2c1ccc(O)cc1	0.186
Cc1cccc([C@H]2C[C@H]3C(Br)=C[C@@H]2C(=O)[C@]32CO2)c1	-0.412
C=CCC(OC(C)=O)[C@@H]1[C@@H](N(Cc2ccc(-c3cccc(C(F)(F)F)c3)o2)C(=O)c2cccc3ccccc23)c2cc(OCCCO)ccc2N1C(=O)Cc1ccc(OC)cc1 (some centres not stated)	0.495
CC(C)C[C@@H]1NC(=O)[C@@]23C(=O)N[C@@H](Cc4ccccc4)C2[C@H](C)[C@@]2(C)O[C@H]2C3/C=C/C/C=C\CNC(=O)[C@@H](C)NC1=O (some centres not stated)	0.331
CCOC(=O)C1=CCN(S(=O)(=O)c2ccc(C)cc2)C1c1ccccc1 (configuration not stated)	0.493
COCCOC(=O)N1C(=O)[C@@]2(c3ccccc31)[C@H](c1ccccc1OCCO)N1[C@H](c3ccccc3)[C@H](c3ccccc3)OC(=O)[C@H]1[C@@H]2C(N)=O	1.43
C=C(COC)C(=O)CC[C@@H](OC(=O)c1cccnc1)c1ccccc1OCCO	0.529

These compounds were tested against Dickkopf-related protein 1 (Homo sapiens) (UniProt O94907) (assay: DKK1 binders on small-molecule microarrays, primary screen, biochemical, small-molecule microarray, 635 nm fluorescence scan (AID 1106;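 further: score merges emission near 667 nm with signal to noise over three replicate slides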)). Settings: DKK1 binding, higher = more signal.
Chain of Dickkopf-related protein 1 (Homo sapiens) (O94907 whole entry, looked up): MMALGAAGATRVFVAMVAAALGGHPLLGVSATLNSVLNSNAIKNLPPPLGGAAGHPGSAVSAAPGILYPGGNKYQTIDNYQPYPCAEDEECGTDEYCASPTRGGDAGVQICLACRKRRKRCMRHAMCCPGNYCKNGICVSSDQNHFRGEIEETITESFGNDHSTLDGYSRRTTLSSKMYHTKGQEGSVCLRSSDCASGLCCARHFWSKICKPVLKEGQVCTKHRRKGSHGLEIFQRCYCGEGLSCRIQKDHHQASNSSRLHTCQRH

SMILES	composite z-score
[N-]=[N+]=Nc1ccccc1C[C@]1(C(=O)O)N=C(c2ccc(OCCCO)cc2)O[C@H]1c1ccccc1	-0.689
CN1C(=O)[C@@]2(Cc3ccccc3)N=C(c3ccc(OCCCO)cc3)O[C@H]2c2ccccc21	0.191
NC(=O)[C@@H]1[C@H]2C(=O)O[C@H](c3ccccc3)[C@H](c3ccccc3)N2[C@H](c2ccc(OCCO)cc2)[C@@]12C(=O)Nc1ccc(C#CCCO)cc12	0.0322
Cc1ccc(S[C@]2(C(=O)NC(C)C)CC(=O)N(Cc3ccccc3Cl)[C@@H]2c2ccc(CO)cc2)cc1	-1.47
CC(C)=CCCC(C)=CC(O)C1C=CC2C(=O)N(c3ccccc3)C(=O)C2N1Nc1ccccc1F (configuration not stated)	-0.0093
COc1cc2c(cc1OC)CN(C(=O)[C@@H]1[C@H]3C(=O)O[C@H](c4ccccc4)[C@H](c4ccccc4)N3[C@H](c3ccc(O)cc3)[C@@]13C(=O)Nc1ccc(C#CCCO)cc13)CC2	0.755
COc1cc(NN2C(C(O)C3CCCCC3)C=CC3C(=O)N(C)C(=O)C32)cc(OC)c1OC (configuration not stated)	-1.47
CC(C)C(CO)N1C(=O)[C@@H]2[C@H]3C(=O)OCC=C[C@H]3OC23C=CCN(C(C)(C)C)C(=O)[C@@H]13 (some centres not stated)	-0.181
COC(=O)[C@@]1(Cc2ccc(OC)cc2)[C@H]2c3cc(C(=O)N4CCCC4)n(Cc4ccc(S(C)(=O)=O)cc4)c3C[C@H]2CN1C(=O)c1ccccc1	-0.802
CCCNC(=O)[C@@]1(Sc2ccc(C)cc2)CC(=O)N(C2CCCCC2)[C@@H]1c1ccc(CO)cc1I	-0.122
CO[C@H]1O[C@H](CO)[C@@H](OC(=O)Nc2ccc(C#N)cc2)[C@@H]2OC(=O)[C@H](Cc3cccc(Br)c3)C/C=C/C[C@@H](Cc3cccc(Br)c3)C(=O)O[C@@H]12	0.336
COCCOC(=O)N1C(=O)[C@@]2(c3cc(C#CC4(O)CCCCCC4)ccc31)[C@H](C(=O)N1CCN(c3ncccn3)CC1)[C@H]1C(=O)O[C@H](c3ccccc3)[C@H](c3ccccc3)N1[C@@H]2c1ccccc1OCCO	1.32
CCCC=C(CCC)[C@@H](NC(=O)CCc1ccccc1)c1ccc(C(F)(F)F)cc1	-0.429
CC(C)[C@H]1NC(=O)[C@@]23C(=O)N[C@@H](Cc4ccccc4)C2[C@H](C)[C@@]2(C)O[C@H]2C3/C=C/CCC/C=C/CNC(=O)[C@H](Cc2ccccc2)NC1=O (some centres not stated)	0.147
CCCCNC(=O)c1ccc(C#C[Si](C(C)C)(C(C)C)C(C)C)c(OC(C)=O)c1	0.784
C=C(/C(=C/C[C@H](OC(=O)c1ccncc1)c1ccccc1OCCO)c1cnc2ccccc2c1)C(C)C	1.07
COc1cc(NN2C(C(O)c3cc(OC)c(OC)c(OC)c3)C=CC3C(=O)N(c4ccccc4)C(=O)C32)cc(OC)c1OC (configuration not stated)	0.101
COC(=O)[C@@]1(Cc2ccccc2)[C@H]2c3cc(C(=O)N4CCCC4)n(CCSCCO)c3C[C@H]2CN1C(=O)c1ccccc1	-0.78
COCCOC(=O)N1C(=O)[C@@]2(c3cc(C#Cc4ccc(OC)cc4)ccc31)[C@H](c1ccc(OCCO)cc1)N1[C@H](c3ccccc3)[C@H](c3ccccc3)OC(=O)[C@H]1[C@@H]2C(=O)Nc1nc2ccccc2s1	0.154
COCCOC(=O)N1C(=O)[C@@]2(c3cc(C#CCC(C(=O)OC)C(=O)OC)ccc31)[C@H](c1ccc(O)cc1)N1[C@H](c3ccccc3)[C@H](c3ccccc3)OC(=O)[C@H]1[C@@H]2C(=O)NC[C@H](O)c1ccccc1	0.148
